PubChem BioAssay
Active and inactive are the calls of the source. Unless noted, the rule behind the calls is not given here.

Tests used:
[1] = system: Wnt5a (protein binding on small-molecule microarray); test: small molecules binding Wnt5a protein – biophysical, small-molecule microarray, 635/667 nm fluorescence, primary screen (AID 1142); details: 635 nm fluorescence, higher = more signal;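 note: fluorescence read at 667 nm with signal to noise per printed feature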
[2] = ATP-based viability of Huh7 replicon cells – cell-based, CellTiter-Glo luminescence, basal, 48 h, cytotoxicity control for HCV replication inhibitor project, primary screen (AID 1143); details: higher = more signal, called active from +8 up or from −8 down;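 note: Huh7 hepatoma cells carrying a hepatitis C replication reporter with no stimulus; test concentration not given here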
[3] = Pseudomonas biofilm growth suppression – PAO1 strain, BacTiter-Glo luminescence, LB-PBS, primary screen (AID 1144); details: P. aeruginosa PAO1 biofilm, 12 h, higher = more signal
[4] = basal CRE-LacZ reporter activity in PC12 – cell-based, unstimulated, primary screen (AID 1145); details: no forskolin, luminescence, 4.5 h, higher = more signal, called active from +8 up or from −8 down
[5] = forskolin-driven CRE-LacZ activity in PC12 – cell-based, CRE-LacZ reporter, forskolin-stimulated, primary screen (AID 1146); details: luminescence, 4.5 h, higher = more signal, called active from +8 up or from −8 down;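 note: PC12 cells with 6xCRE LacZ reporter stimulated by forskolin 10 µM; beta-galactosidase reporter signal reflecting CREB driven transcription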
[6] = biological target: Streptavidin (Streptomyces avidinii) (UniProt P22629); test: compounds binding control protein streptavidin – biophysical, small-molecule microarray, 635/667 nm fluorescence, artefact control for SMM compound annotation, primary screen (AID 1147); details: higher = more signal;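 note: signal reflects streptavidin binding to arrayed compounds as a control protein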
[7] = probe aInhba binding on compound microarray – biochemical, small-molecule microarray, 635/667 nm fluorescence, primary screen (AID 1148); details: higher = more signal;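 note: score merges 667nm spot fluorescence with signal-to-noise for antibody binding to printed compounds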
Torsin-1A (Homo sapiens) [8] = biological target: Torsin-1A (Homo sapiens) (UniProt O14656); test: TOR1A wild-type binding on microarray – cell lysate, small-molecule microarray, lysate, 635/667 nm, primary screen (AID 1149); details: COS7 hTOR1A-WT lysate, 635 nm fluorescence, higher = more signal
Torsin-1A (Homo sapiens) [9] = biological target: Torsin-1A (Homo sapiens) (UniProt O14656); test: torsin A mutant lysate binding on microarrays – cell lysate, small-molecule microarray, COS7 lysate, 635/667 nm fluorescence, primary screen (AID 1150); details: COS7 hTOR1A mutant lysate, 635 nm fluorescence, higher = more signal;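 note: score pools 667 nm emission and signal to noise measuring lysate protein binding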
[10] = system: Sonic hedgehog protein (Shh); test: Sonic hedgehog microarray binding compounds – biochemical, small-molecule microarray, 635/667 nm fluorescence, primary screen (AID 1151); details: 635 nm fluorescence, higher = more signal;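 note: Shh protein binding to compounds spotted on small-molecule microarray slides; score combines spot fluorescence intensity with signal-to-noise across triplicate slides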

Streptavidin (Streptomyces avidinii), sequence (P22629 whole entry, looked up): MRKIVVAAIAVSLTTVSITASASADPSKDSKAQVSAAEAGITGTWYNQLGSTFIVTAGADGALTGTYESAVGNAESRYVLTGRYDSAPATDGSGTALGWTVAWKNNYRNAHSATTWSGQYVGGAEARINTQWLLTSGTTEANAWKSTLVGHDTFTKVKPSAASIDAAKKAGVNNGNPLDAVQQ
Torsin-1A (Homo sapiens), sequence (O14656 whole entry, looked up): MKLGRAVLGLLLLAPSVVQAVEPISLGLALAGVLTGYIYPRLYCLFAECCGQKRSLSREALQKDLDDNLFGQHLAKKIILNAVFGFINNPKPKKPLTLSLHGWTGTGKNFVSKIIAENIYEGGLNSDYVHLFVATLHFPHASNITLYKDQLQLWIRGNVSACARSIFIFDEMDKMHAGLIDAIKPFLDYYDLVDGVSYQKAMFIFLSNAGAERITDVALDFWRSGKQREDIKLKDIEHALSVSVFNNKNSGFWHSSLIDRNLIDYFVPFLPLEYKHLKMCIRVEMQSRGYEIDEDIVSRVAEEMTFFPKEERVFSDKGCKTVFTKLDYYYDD

Row | SMILES | composite z-score [1] | z-score [2] | z-score [3] | z-score [4] | z-score [5] | composite z-score [6] | composite z-score [7] | composite z-score (Torsin-1A (Homo sapiens) [8]) | composite z-score (Torsin-1A (Homo sapiens) [9]) | composite z-score [10]
1 | COc1cc2c(cc1O)C(c1cccs1)N(Cc1cccc(OC(F)(F)F)c1)CC2 (stereo not given) | -0.189 | -4.65 (inactive) | 0.284 (inactive) | -0.644 (inactive) | -0.73 (inactive) | 0.403 | -0.0762 | 0.288 | 0.0814 | 0.251
2 | COCC(=C=CC[C@H](O)c1cccc(OCCO)c1)C[C@H](O)c1cc(Cl)cc(Cl)c1O | 0.556 | -0.465 (inactive) | -0.494 (inactive) | 10 (active) | 0.32 (inactive) | -0.128 | 0.0104 | 1.06 | 0.878 | 1.77
3 | O=C1NC(=O)C2C1C=CC(C(O)C1CC=CCC1)N2Nc1ccccn1 (stereo not given) | 0.524 | 0.607 (inactive) | -0.893 (inactive) | -0.329 (inactive) | 0.383 (inactive) | 0.0992 | -0.0645 | 0.153 | -0.0899 | 0.682
4 | CO[C@H]1O[C@H](CO)[C@@H](OC(=O)Nc2cccc(F)c2)[C@H](OC(=O)Nc2ccccc2)[C@H]1OC(=O)Nc1ccccc1 | 0.701 | -4.58 (inactive) | -0.703 (inactive) | -0.0484 (inactive) | -1.22 (inactive) | -0.0985 | 0.226 | 1.28 | 0.616 | 1.61
5 | CN(C)CCCC[C@@H]1NC(=O)[C@H]2C[C@@H](C(=O)NCCCCCN)[C@@H](c3cccc(OCCO)c3)N2C1=O | 0.456 | -1.01 (inactive) | 0.767 (inactive) | 0.155 (inactive) | 0.421 (inactive) | 1.13 | 0.495 | 1.99 | 2.15 | 1.28
6 | C=CCC(OC(C)=O)[C@@H]1[C@@H](N(Cc2ccc(-c3ccccc3)cc2)C(=O)Cc2ccc(F)cc2)c2cc(OCCCO)ccc2N1C(=O)c1ccc2ccccc2c1 (stereo not given in full) | -0.121 | 0.0038 (inactive) | 0.197 (inactive) | 0.819 (inactive) | 0.601 (inactive) | -0.0075 | 0.0464 | -0.287 | -0.0056 | 0.627
7 | O=C1O[C@@H](c2ccccc2)[C@@H](c2ccccc2)N2[C@@H](c3ccccc3OCCO)[C@]3(C(=O)Nc4ccc(C#CC5(O)CCCCCC5)cc43)[C@@H](C(=O)N3CCN(c4ncccn4)CC3)[C@H]12 | 0.133 | -2.72 (inactive) | 0.703 (inactive) | 0.209 (inactive) | 2.96 (inactive) | 0.077 | 0.0074 | 0.987 | 0.808 | 1.11
